In the supplement of paper PMC6607015:
Where a name gives a salt, the structure may show the parent alone.

How the values were obtained:
Settings in all cases: compound concentration in added solution (µM; 5 µl added to 20 µl cells): 10; 18 h
[1] = test system: A431; assay: LBPA endosome anti-LBPA integrated intensity (sum per cell), Z-score; higher = more LBPA staining
Method in brief: (§1)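 In duplicate 384-well imaging plates, 3,500 HeLa MZ or A431 cells in 20 µl per well were seeded onto 5 µl of 10 µM compound solution. The cells were incubated for 18 h, fixed in 4% PFA and stained with 6C4 anti-LBPA antibody, filipin, propidium iodide and CellTracker green before four 20× images were acquired per well. Values are AcuityXpress-normalised Z-scores of per-cell integrated LBPA or filipin intensity, obtained by MetaXpress segmentation over the whole cell or in LBPA endosomes.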

[2] = test system: HeLa MZ; assay: as above
Method in brief: as §1

[3] = test system: A431; assay: whole-cell filipin (free cholesterol) integrated intensity, Z-score; higher = more cholesterol staining
Method in brief: as §1

[4] = test system: HeLa MZ; assay: as above
Method in brief: as §1

[5] = test system: A431; assay: filipin (cholesterol) integrated intensity within LBPA endosomes, Z-score; higher = more cholesterol in LBPA endosomes
Method in brief: as §1

[6] = test system: HeLa MZ; assay: as above
Method in brief: as §1

Row | Compound | LBPA endosome anti-LBPA integrated intensity (z-score) [1] | LBPA endosome anti-LBPA integrated intensity (z-score) [2] | whole-cell filipin (z-score) [3] | whole-cell filipin (z-score) [4] | filipin (z-score) [5] | filipin (z-score) [6]
1 | Nc1c(Br)cc(Br)cc1CN[C@H]1CC[C@H](O)CC1 [Ambroxol hydrochloride] | -0.487 | 0.757 | -0.529 | -0.141 | -0.428 | -0.0836
2 | NNc1nncc2ccccc12 [Hydralazine hydrochloride] | -0.438 | -1.11 | -0.55 | -0.572 | -0.474 | -0.461
3 | CCc1ccc(CCOc2ccc(CC3SC(=O)NC3=O)cc2)nc1 (stereo not drawn) [Pioglitazone] | -0.492 | -0.449 | -0.697 | -0.748 | -0.5 | -0.629
4 | Nc1ccc(S(=O)(=O)Nc2ncccn2)cc1 [Sulfadiazine] | -0.494 | -0.985 | -0.718 | -0.987 | -0.481 | -0.62
5 | C/C(=C(\CCOP(=O)(O)O)SC(=O)c1ccccc1)N(C=O)Cc1cnc(C)nc1N [Benfotiamine] | -0.532 | -0.653 | -0.469 | -0.157 | -0.411 | -0.31
6 | CCCCC(O)c1ccccc1 (stereo not drawn) [Fenipentol] | -0.545 | -0.11 | -0.922 | -0.426 | -0.553 | -0.613
7 | C(=C\c1ccccc1)/CN1CCN(C(c2ccccc2)c2ccccc2)CC1 [Cinnarizine] | -0.223 | 0.618 | -0.605 | -0.52 | -0.314 | -0.0159
8 | CC12CC3CC(C)(C1)CC(N)(C3)C2 [Memantine Hydrochloride] | -0.449 | 0.231 | 0.233 | 0.438 | -0.349 | -0.0275
9 | N[C@H]1CONC1=O [(S)-(-)-Cycloserine] | -0.455 | -0.138 | -0.147 | -0.221 | -0.457 | -0.283
10 | NS(=O)(=O)c1cc2c(cc1Cl)N=C(CSCc1ccccc1)NS2(=O)=O [Benzthiazide] | -0.596 | -0.997 | -0.0125 | -0.328 | -0.513 | -0.593
11 | COc1ccc(/C=C/C(=O)Nc2ccccc2C(=O)O)cc1OC [Tranilast] | -0.353 | -0.361 | -0.609 | -0.648 | -0.443 | -0.608
12 | COCCOC(=O)C1=C(C)NC(C)=C(C(=O)OC(C)C)C1c1cccc([N+](=O)[O-])c1 (stereo not drawn) [Nimodipine] | -0.345 | 0.468 | 0.0525 | 0.629 | -0.323 | -0.286
13 | CCCC(=O)Nc1ncnc2c1ncn2[C@@H]1O[C@@H]2COP(=O)(O)O[C@H]2[C@H]1OC(=O)CCC [Bucladesine sodium salt] | -0.466 | -0.34 | -0.132 | 0.0614 | -0.405 | -0.372
14 | CN(C/C=C/c1ccccc1)Cc1cccc2ccccc12 [Naftifine hydrochloride] | -0.115 | -0.525 | 0.224 | -0.277 | -0.136 | -0.339
15 | COc1cc(N)c(Cl)cc1C(=O)NC1CCN(Cc2ccccc2)CC1 [Clebopride maleate] | 0.365 | 2.01 | -0.171 | 0.217 | 0.0875 | 0.539
16 | O=C1CN(/N=C/c2ccc(-c3ccc([N+](=O)[O-])cc3)o2)C(=O)N1 [Dantrolene sodium salt] | -0.554 | -0.147 | -1.1 | -0.944 | -0.655 | -0.686
17 | CC(C)NCC(O)c1ccc(O)c(O)c1 (single isomer, unassigned; (-)) [(-)-Isoproterenol hydrochloride] | -0.173 | -0.052 | 0.672 | -0.415 | -0.458 | -0.467
18 | CC(=O)OCC(=O)[C@@]1(O)[C@H](C)C[C@H]2[C@@H]3CCC4=CC(=O)C=C[C@]4(C)[C@@]3(F)[C@@H](O)C[C@@]21C [Dexamethasone acetate] | -0.279 | -0.245 | -0.619 | -0.504 | -0.34 | -0.593
19 | OCCN1CCN(CCCN2c3ccccc3C=Cc3ccccc32)CC1 [Opipramol dihydrochloride] | 0.228 | 1.81 | 0.629 | -0.0646 | 0.712 | 1.15

Row | Compound | LBPA endosome anti-LBPA integrated intensity (z-score) [1] | LBPA endosome anti-LBPA integrated intensity (z-score) [2] | whole-cell filipin (z-score) [3] | whole-cell filipin (z-score) [4] | filipin (z-score) [5] | filipin (z-score) [6]
20 | CCCCNC(=O)NS(=O)(=O)c1ccc(C)cc1 [Tolbutamide] | -0.288 | 0.292 | -0.409 | -0.426 | -0.47 | -0.503
21 | CC1=C(C(=O)O)N2C(=O)[C@@H](NC(=O)[C@H](N)c3ccccc3)[C@H]2SC1 [Cephalexin monohydrate] | -0.543 | -0.797 | -0.64 | -0.482 | -0.499 | -0.511
22 | COC1=CC(=O)C[C@@H](C)[C@]12Oc1c(Cl)c(OC)cc(OC)c1C2=O [Griseofulvin] | -0.41 | -0.867 | -0.73 | -1.73 | -0.468 | -0.516
23 | Clc1ccccc1C(c1ccccc1)(c1ccccc1)n1ccnc1 [Clotrimazole] | -0.44 | 0.655 | -0.0982 | 0.216 | -0.276 | -0.063
24 | COc1ccccc1OCCNCC(O)COc1cccc2[nH]c3ccccc3c12 (stereo not drawn) [Carvedilol] | 4.32 | 3.72 | 2.68 | 3 | 3.9 | 5.27
25 | Cn1c(=O)c2c(ncn2CC(=O)O)n(C)c1=O [Acefylline] | -0.332 | 0.383 | -0.237 | -0.0327 | -0.446 | -0.485
26 | NS(=O)(=O)Cc1noc2ccccc12 [Zonisamide] | -0.257 | 0.173 | -0.0819 | 0.0656 | -0.385 | -0.275
27 | CO[C@@]1(NC(=O)C2SC(=C(C(N)=O)C(=O)O)S2)C(=O)N2C(C(=O)O)=C(CSc3nnnn3C)CS[C@@H]21 (stereo partly drawn) [Cefotetan] | -0.675 | -1.41 | -0.843 | -0.864 | -0.604 | -0.594
28 | CC/C(=C(\c1ccccc1)c1ccc(OCCN(C)C)cc1)c1ccccc1 [Tamoxifen citrate] | 2.11 | 0.441 | 0.819 | 0.438 | 2.05 | 2.47
29 | COc1cc(Cc2cnc(N)nc2N)cc(OC)c1OC [Trimethoprim] | -0.479 | -0.434 | -0.787 | -0.667 | -0.515 | -0.558
30 | NCCC[C@H](N)CC(=O)N[C@H]1CNC(=O)[C@H]([C@H]2C[C@H](O)NC(N)=N2)NC(=O)/C(=C/NC(N)=O)NC(=O)[C@H](CO)NC(=O)[C@H](CO)NC1=O [Viomycin sulfate] | -0.57 | -1.06 | -0.305 | -0.46 | -0.563 | -0.474
31 | C#C[C@]1(O)CC[C@H]2[C@@H]3CCc4cc(OC)ccc4[C@H]3CC[C@@]21C [Ethynylestradiol 3-methyl ether] | -0.376 | 0.717 | -0.391 | 0.0701 | -0.42 | -0.16
32 | CN1CCCC(CC2c3ccccc3Sc3ccccc32)C1 (stereo not drawn) [Metixene hydrochloride] | 3.73 | 1.25 | 0.301 | -0.563 | 3.15 | 1.94
33 | Cc1cc(CC(=O)O)n(C)c1C(=O)c1ccc(Cl)cc1 [Zomepirac sodium salt] | -0.359 | 0.635 | -0.277 | 0.00846 | -0.413 | -0.439
34 | Cc1cnc(NC(=O)C2=C(O)c3ccccc3S(=O)(=O)N2C)s1 [Meloxicam] | -0.49 | 0.298 | -0.567 | -0.195 | -0.477 | -0.459
35 | CCN(CC)CCOCCOC(=O)C1(c2ccccc2)CCCC1 [Carbetapentane citrate] | 0.618 | 1.63 | 0.819 | 0.39 | 0.894 | 0.461
36 | CC(=O)[C@H]1CC[C@H]2[C@@H]3CC=C4C[C@@H](O)CC[C@]4(C)[C@H]3CC[C@]12C [Pregnenolone] | 2.84 | 2.65 | 1.33 | 1.33 | 2.1 | 1.2
37 | Cn1cnc([N+](=O)[O-])c1Sc1ncnc2[nH]cnc12 [Azathioprine] | -0.583 | -0.922 | -0.805 | -1.15 | -0.521 | -0.677
38 | CN1CCOC(c2ccccc2)c2ccccc2C1 (stereo not drawn) [Nefopam hydrochloride] | -0.544 | -0.0559 | -0.752 | -0.617 | -0.509 | -0.197
